This is an account of results in PubChem BioAssay (NCATS).

Inconclusive results are not listed. A call without a number means that no potency is given here. Values without a mark were called inactive. The source made the active and inactive calls. Calls come from the whole dose curve; as a rule, active = well fitted inhibition curve with a large enough effect; inconclusive = small, poorly fitted or top-dose-only effect; inactive = flat fitted curve, though single readings scatter. Numbered stars: 1 amine (or outer) side, 2 acyl side, 3 side chain; on linkers, the order of the positions; unused ones are H or OH. Square brackets hold non-standard residues; d marks the D form. Peptide text beside a SMILES is read from it. * marks the point of attachment. X10 = O=C(C(CC(O)CO)O[*:1])[*:2]; AMC = Cc1cc(=O)oc2cc(N*)ccc12; NMeV = CN[CH](C(=O)O)C(C)C; Cbz = O=C(OCc1ccccc1)*; NMeA = CN[CH](C)C(=O)O; βAla = NCCC(=O)O

The target of the experiment is Aldehyde dehydrogenase, mitochondrial (Homo sapiens) (UniProt P05091). The experiment can be described thus: qHTS for Inhibitors of the Aldehyde Dehydrogenase Family (ALDH2) Primary screen (AID 2061308). Note: nearly all actives have a fitted effect of over 55% in size. Conditions: ALDH2 enzyme inhibition qHTS, 1536-well; series mostly up to 56 µM. A general note: Quantitative high-throughput screening tests each substance at several concentrations.
For the molecule `COc1cc(/C=C2\CC[C@H]3COC[C@@H](c4cc(F)c(F)c(F)c4)N3C2=O)ccc1-n1cnc(C)c1`, the Potency entry was “inactive”. Same read-out and setting: under `C=C1CCC[C@]2(C)CC/C(=C(/CO)C(=O)OC)C[C@@H]12` stands “inactive”; under `CC(=O)C=C=C1C(C)(C)CC(O)CC1(C)O[C@@H]1O[C@H](CO[C@H]2OC[C@](O)(CO)[C@H]2O)[C@@H](O)[C@H](O)[C@H]1O` (stereo not given in full), “inactive”. On the same count and under the same terms, the entry for `CC(O)C/C=C/C=C/C(=O)OC1C=C2COC(=O)C2(O)C2(C)CCCC(C)(C)C12` (stereo not given) is “inactive”. Still for that read-out and setting: the entry for `COC(=O)C[C@H]1[C@]2(C)C3=C(C)[C@H](c4ccoc4)C[C@H]3O[C@@H]2[C@H](O)C2[C@](C)(C(=O)OC)C=CC(=O)[C@@]21C` (stereo not given in full) is “inactive”; for `C[C@@H]1O[C@@H](O[C@H]2[C@@H]3C=CO[C@@H](O[C@@H]4O[C@H](CO)[C@@H](O)[C@H](O)[C@H]4O)[C@@H]3[C@@]3(CO)O[C@@H]23)[C@H](O)[C@H](O)[C@H]1OC(=O)/C=C/c1ccc(O)cc1` it is “inactive”; for `COc1cc(-c2cccc(O)c2)cc2c1OCO2` it is “inactive”. Take `C/C=C(\C)C(=O)O[C@H]1[C@@H](O[C@]2(COC(=O)CC(C)C)O[C@H](COC(=O)C(C)CC)[C@@H](OC(C)=O)[C@@H]2O)O[C@H](COC(C)=O)[C@@H](O)[C@@H]1O` (stereo not given in full): the Potency result is “inactive”.

With `C/C(=N\O)c1ccc(OCC(=O)N2CCCCC2)cc1`, the Potency result is “inactive”. For `C=C1CCC2C(C(C)(C)O)CCC2(C)CC(O)C(=C)CCC1O` (stereo not given), the Potency result is “inactive”.

Turning to `CC(C)COc1ccc(CNC(=O)N(Cc2ccc(F)cc2)C2CCN(C)CC2)cc1`, the Potency entry is “inactive”. On the same count and under the same terms, the entry for `C=CC(C)(C)C12C=C(OC)C(=O)N3C(C(C)C)C(=O)NC31N(OC)c1ccccc12` (stereo not given) is “inactive”; for `Cc1cc2c(cc1N1C(=O)c3cccc4c(CCCO)ccc(c34)C1=O)n(C)c(=O)n2C` it is “inactive”; for `CC1(C)CC[C@]2(C(=O)O[C@@H]3O[C@H](CO)[C@@H](O)[C@H](O)[C@H]3O)CC[C@]3(C)C(=CCC4[C@@]5(C)C[C@@H](O)[C@H](O)C(CO)(CO)C5CC[C@]43C)C2[C@@H]1O` (stereo not given in full) it is “inactive”.

Take `NC(N)=NC(=O)c1cnn(-c2cccc3ncccc23)c1C1CC1`: the Potency result was “inactive”. The same measure, in the same setting: the entry for `C[C@@H]1O[C@@H](O[C@H]2[C@H](O[C@H]3[C@H](O[C@H]4CC[C@@]5(C)C(CC[C@]6(C)C5CC=C5[C@@H]7CC(C)(C)C[C@@H](O)[C@]7(C)CC[C@]56C)C4(C)C)O[C@H](C(=O)O)[C@@H](O)[C@@H]3O)O[C@H](C(=O)O)[C@H](O)[C@@H]2O)[C@H](O)[C@H](O)[C@H]1O` (stereo not given in full) is “inactive”. Same read-out and setting: under `COc1cc(/C=C/C(=O)O[C@@H]2O[C@H](CO)[C@@H](O)[C@H](O)[C@H]2O)ccc1O` stands “inactive”. On the same count and under the same terms, under `C[C@@H]1C(=O)O[C@H]2CC34[C@H]5C[C@@H](C(C)(C)C)C36[C@@H](OC(=O)[C@@H]6O)O[C@@]4(C(=O)O5)[C@]21O` (stereo not given in full) stands “inactive”.

In the case of `Nc1ncnc2c1nc(Cl)n2C1OC2COP(=O)(O)OC2C1O` (stereo not given), the Potency result was “inactive”.

Consider `Cc1cc(=O)oc2cc(NC(=O)[C@H](CCC(=O)O)NC(=O)[C@H](CC(C)C)NC(=O)[C@H](CC(C)C)NC(=O)OCc3ccccc3)ccc12` (Cbz-Leu-Leu-Glu-{AMC}), for which the Potency entry is “inactive”.

With `CCCCc1nc(C)c(CC(=S)N(C)C)c(=O)n1Cc1ccc(-c2ccccc2-c2nn[nH]n2)cc1`, the Potency entry was “inactive”. Same read-out and setting: the entry for `C[C@]12CC/C(=N\OCC(=O)O)C=C1CC[C@@H]1[C@@H]2[C@@H](O)C[C@@]2(C)[C@H]1CC[C@]2(O)C(=O)CO` is “inactive”; for `Cn1nnc(-c2ccc(-c3ccc(N4C[C@H](CO)OC4=O)cc3F)cn2)n1` it is “inactive”; for `C/C1=C/CCC2=CC(OC2=O)C(C)(C)/C=C/C1=O` (stereo not given) it is “inactive”.

Regarding `C[C@@H]1O[C@@H](O[C@H]2[C@H](OC(=O)[C@]34CCC(C)(C)C[C@H]3C3=CCC5[C@@]6(C)CC[C@H](O[C@@H]7O[C@H](C(=O)O)[C@@H](O)[C@H](O)[C@H]7O[C@@H]7O[C@H](CO)[C@H](O)[C@H](O)[C@H]7O)[C@@](C)(C=O)C6CC[C@@]5(C)[C@]3(C)C[C@H]4O)O[C@H](C)[C@H](O[C@@H]3O[C@H](C)[C@H](O)[C@H](O)[C@H]3O)[C@@H]2O)[C@H](O)[C@H](O)[C@H]1O[C@@H]1OC[C@@H](O)[C@H](O[C@@H]2O[C@H](CO)[C@@H](O)[C@H](O)[C@H]2O)[C@H]1O` (stereo not given in full), the activity change, negative = inhibition is -7.78% [at 11.2 µM]. Consider `C=CC1(C)CC(O)C(C(=C)C(=O)OC)C(O)C1C(=C)CO` (stereo not given), for which the Potency entry was “inactive”. On the same count and under the same terms, under `COc1c2c(c(C)c3c1C(=O)OC3)OC1(C)CC(O)C34OC(OC)(CC(OC(C)=O)C3(C)C1C2)OC4(C)C` (stereo not given) stands “inactive”. For `O=C1COC2(CCN(S(=O)(=O)c3ccc(-c4ccc5cccnc5c4)cc3)CC2)CN1C1CC1`, the Potency entry was “inactive”.

For `N#Cc1cccc(C(=O)Nc2cc(-c3ccccc3)nn2-c2ccccc2)c1`, the Potency entry is “inactive”. Still for that read-out and setting: under `CC[C@H](C)/C=C(C)/C=C/C1=CC2=CC(=O)[C@]3(C)OC(=O)[C@@H](C(C)=O)[C@@H]3C2=CO1` stands “inactive”. For the molecule `CC(=O)OC[C@]12[C@H](OC(C)=O)[C@H](OC(=O)c3ccccc3)[C@@H]3[C@@H](OC(C)=O)[C@]1(OC3(C)C)[C@H](C)C[C@H](OC(=O)c1ccccc1)[C@@H]2OC(=O)c1ccccc1`, the Potency result was “inactive”. On the same count and under the same terms, the entry for `C[C@]12C[C@@H](O)[C@@H]3C[C@@]1(O[C@@H]1O[C@H](CO)[C@@H](O)[C@H](O)[C@H]1O)[C@]3(COC(=O)c1ccccc1)C(=O)O2` is “inactive”; for `NC[C@H]1CCC[C@@H](CNC(=O)[C@@H](Cc2c[nH]c3ccccc23)NC(=O)N2CCC3(C=Cc4ccccc43)CC2)C1` it is “inactive”; for `CCC(C)C1NC(=O)C2CCCN2C(=O)C(CC(O)CO)OC(=O)CCNC(=O)C(C)N(C)C(=O)C(C(C)C)N(C)C1=O` (stereo not given) (cyclo([X10]PI[NMeV][NMeA][βAla]); configuration not given here) it is “inactive”. `CC1(C)CCCC2(C)C3=C(C(=O)OC3O)C(O)CC12` (stereo not given): the Potency result was “inactive”. For the molecule `C=C(C(=O)O)C1CCC2(C)CCC(O)C(C)(O)C2C1` (stereo not given), the Potency entry was “inactive”. Still for that read-out and setting: under `C=C1[C@H]2CCC3[C@]4(C)CCC[C@@](C)(C(=O)O)C4CC[C@]3(C2)[C@H]1OC(C)=O` (stereo not given in full) stands “inactive”; under `C=C(C)C1Cc2cc(C(=O)OC3OC(CO)C(O)C(O)C3O)ccc2O1` (stereo not given), “inactive”.

With `COc1cccc(NC[C@@H](O)Cn2c3ccc(Br)cc3c3cc(Br)ccc32)c1`, the Potency result is “inactive”. Same read-out and setting: the entry for `C=C1[C@H](OC(C)=O)[C@H]2[C@@H](OC(C)=O)[C@](C)(OC(C)=O)C[C@]2(OC(C)=O)C(=O)[C@H](C)/C=C/C(C)(C)C(=O)[C@H](OC(=O)C(C)CC)[C@H]1OC(C)=O` (stereo not given in full) is “inactive”.
